Compounds without any hit were thinned out: in the full panel of roughly 83,000, 20% have a hit.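 Testing used 96-well plates and a 48-hour single-concentration exposure. Example: -40 means 40% of the starting cells died.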 Activity calls are given as the source filed them. The calls were made as follows: active = growth percent below 10; inactive = the rest.

The test system of one experiment is EKVX NSCLC. As to the kind of experiment: NCI-60 one-dose screen, 48 h (100 = growth as untreated, 0 = no growth, -100 = all killed). The conditions noted are these: 10 µM unless noted.
`O=C1C[C@@H](c2ccccc2)Oc2c(Cc3ccccc3O)c(O)c(Cc3cc(Cc4cc(Cc5ccccc5O)ccc4O)ccc3O)c(O)c21`: the growth was 93.2% (inactive).
The same measure, in the same setting: for `CCC(CC)N1C(=O)/C(=c2\sc3n(c2=O)C2C(NN=3)N(CC)C(=O)N2CC)c2ccccc21` (stereo unspecified) the value was 48.1% (inactive); for `COC(=O)Nc1ccc(-c2nc(-c3cccc(O)c3)c(-c3ccnc(Br)c3)[nH]2)cc1`, 68.5% (inactive); for `CC(=O)Nc1ccc(NC(=O)Nc2cccc(-c3nc(-c4ccc(NC(=O)c5cccs5)cc4Cl)no3)c2)cc1C(F)(F)F`, -35.9% (active).
On the same count and under the same terms, as for `O=S(=O)(Nc1cc(Cl)cc(Cl)c1)c1ccc(-c2cnc(C3CC3)o2)cc1`, the figure is 43.9% (inactive); as for `CC(=O)Nc1ccc(NC(=O)Nc2cccc(-c3nc(-c4ccc(NC(=O)c5cccnc5)cc4Cl)no3)c2)cc1C(F)(F)F`, -39% (active).
Turning to `O=C(Nc1cccc(-c2nc(-c3ccc(NC(=O)c4cccs4)cc3Cl)no2)c1)Nc1ccc(NC(=O)C2CC2)c(C(F)(F)F)c1`, the growth is -34.2% (active).
On to `CN1C(=O)N(C)C2Nn3c(s/c(=C\c4ccccn4)c3=O)=NC21` (stereo unspecified), for which the growth is 99.7% (inactive).

The subject of the next experiment is SN12C renal. The experiment is described as above. The conditions noted are these: 10 µM unless noted.
As for `CCC(=O)Nc1ccc(-c2nc(-c3cccc(O)c3)c(-c3ccnc(Br)c3)[nH]2)cc1`, the growth is 67.4% (inactive).
As for `NC(=O)c1c(NC(=O)c2cccc(OC(F)(F)F)c2)sc2c1CCC(=O)C2`, the growth is 59.5% (inactive).
The same measure, in the same setting: as for `COc1cc(C2=NN(C(C)=O)C(c3ccc(N4CCOCC4)cc3)C2)cc(OC)c1OC` (stereo unspecified), the figure is 98.3% (inactive); as for `CCC(=O)Nc1cc(Nc2cc(NC3CC3)n3ncc(C#N)c3n2)ccc1C`, 43.4% (inactive).
`O=C(CSc1ccc(-c2nc3ccccc3[nH]2)cn1)N1CCN(c2ccccc2F)CC1`: the growth is 90.4% (inactive).
Same read-out and setting: for `NCCN1CCN(c2nc(-c3ccccc3)nc3nc(-c4ccccc4)oc23)CC1` the value was -79.4% (active).
Same read-out and setting: for `CCN(CC)Cc1c(-c2cccc(OC(F)(F)F)c2)[nH]c2ccc(N3CCCC3)cc2c1=O` the value was 93.3% (inactive).
In the case of `C#C[C@]1(O)CC[C@H]2[C@@H]3CC=C4c5sc(-c6ccc(OC)cc6)nc5CC[C@]4(C)[C@H]3CC[C@@]21C`, the growth is 84.2% (inactive).
Turning to `C#C[C@]1(O)CC[C@H]2[C@@H]3CC=C4c5sc(Nc6cc(OC)ccc6OC)nc5CC[C@]4(C)[C@H]3CC[C@@]21C`, the growth is 49% (inactive).
On the same count and under the same terms, for `O=C(Nc1cccc(-c2nc(-c3ccc(NC(=O)c4cccnc4)cc3Cl)no2)c1)Nc1ccc(NC(=O)C2CC2)c(C(F)(F)F)c1` the value was -60.8% (active); for `O=C(Nc1ccc(-c2nc(-c3cccc(O)c3)c(-c3ccnc(Br)c3)[nH]2)cc1)c1ccccc1`, 35% (inactive); for `COc1ccccc1N1CCN(C2=NN=C(c3cccc(Cl)c3)c3ccccc3C2)CC1`, 21.2% (inactive).
As for `O=C(NNc1nc2cc(F)c(F)cc2n2cccc12)c1ncccn1`, the growth is 23.9% (inactive).
Still for that read-out and setting: for `O=C(CN1C(=O)CSC1=O)Nc1ccc(C(=O)/C=C/c2cc3ccccc3nc2Cl)cc1` the value was 83.8% (inactive).
Still for that read-out and setting: for `O=C(C[n+]1ccnc2ccccc21)c1ccc(O)c(O)c1` the value was 59.5% (inactive).
On the same count and under the same terms, for `Cn1ccnc1C(=O)/C=C/c1ccc(C(=O)Nc2ccc(NC(=O)CCNC(=O)c3csc(Br)n3)cc2)cc1` the value was 40.2% (inactive); for `COc1ccc(Oc2ccc(C3CC(c4cc(OC)c(OC)c(OC)c4)=NN3C(C)=O)cc2)cc1` (stereo unspecified), 22.3% (inactive).
As to `O=C1/C(=C/c2ccccc2[N+](=O)[O-])Oc2ccc(O)cc21`, the growth was 30.9% (inactive).
Still for that read-out and setting: as for `O=c1c2ccccc2nc(COc2ccccc2)n1/N=C/C=C/c1ccccc1`, the figure is 87.6% (inactive); as for `C#C[C@]1(O)CC[C@H]2[C@@H]3CC=C4c5sc(C6CC6)nc5CC[C@]4(C)[C@H]3CC[C@@]21C`, 86.1% (inactive).
With `Cc1ccc(S(=O)(=O)N/N=C/c2cn(-c3ccc(F)cc3)nc2-c2ccc(S(C)(=O)=O)cc2)cc1`, the growth was 99.8% (inactive).
Same read-out and setting: for `C#C[C@]1(O)CC[C@H]2[C@@H]3CC=C4c5sc(-c6ccccn6)nc5CC[C@]4(C)[C@H]3CC[C@@]21C` the value was 87.2% (inactive); for `CCOC(=O)c1c(NC(=O)c2cccc(C(F)(F)F)c2)sc2c(CN3CCN(C)CC3)c(O)ccc12`, -83.7% (active).
Same read-out and setting: as for `CCOC(=O)Nc1ccc(-c2nc(-c3cccc(O)c3)c(-c3ccnc(Br)c3)[nH]2)cc1`, the figure is 44.7% (inactive).
Still for that read-out and setting: for `COc1ccc(NS(=O)(=O)c2ccc(-c3cnc(C4CC4)o3)cc2)cc1Cl` the value was 50.4% (inactive).
Take `O=S(=O)(Nc1ccc(I)c(Cl)c1)c1ccc(-c2cnc(C3CC3)o2)cc1`: the growth is 42.9% (inactive).
For `O=S(=O)(Nc1ccc2c(c1)OC(F)(F)O2)c1ccc(-c2cnc(C3CC3)o2)cc1`, the growth was 52.8% (inactive).
Turning to `O=C(CN1CCN(c2cc(=O)n(-c3ccccc3)c3ccccc23)CC1)Nc1ccc([N+](=O)[O-])cc1`, the growth was 87.2% (inactive).
Same read-out and setting: as for `CN(c1ccc(Cl)cc1)S(=O)(=O)c1ccc(-c2cnc(C3CC3)o2)cc1`, the figure is 29.8% (inactive).
`O=C(/C=C/c1cn(-c2ccccc2)nc1-c1ccc(Cl)cc1)c1cc2ccccc2oc1=O`: the growth is 31% (inactive).
Consider `O=C1C[C@@H](c2ccccc2)Oc2c(Cc3ccccc3O)c(O)c(Cc3cc(Cc4cc(Cc5ccccc5O)ccc4O)ccc3O)c(O)c21`, for which the growth was 100% (inactive).
Same read-out and setting: for `CCC(CC)N1C(=O)/C(=c2\sc3n(c2=O)C2C(NN=3)N(CC)C(=O)N2CC)c2ccccc21` (stereo unspecified) the value was 18.2% (inactive).
On the same count and under the same terms, as for `COC(=O)Nc1ccc(-c2nc(-c3cccc(O)c3)c(-c3ccnc(Br)c3)[nH]2)cc1`, the figure is 60.4% (inactive); as for `CC(=O)Nc1ccc(NC(=O)Nc2cccc(-c3nc(-c4ccc(NC(=O)c5cccs5)cc4Cl)no3)c2)cc1C(F)(F)F`, -64.5% (active).
On the same count and under the same terms, for `O=S(=O)(Nc1cc(Cl)cc(Cl)c1)c1ccc(-c2cnc(C3CC3)o2)cc1` the value was 50.6% (inactive).
Take `CC(=O)Nc1ccc(NC(=O)Nc2cccc(-c3nc(-c4ccc(NC(=O)c5cccnc5)cc4Cl)no3)c2)cc1C(F)(F)F`: the growth was -65% (active).
The same measure, in the same setting: for `O=C(Nc1cccc(-c2nc(-c3ccc(NC(=O)c4cccs4)cc3Cl)no2)c1)Nc1ccc(NC(=O)C2CC2)c(C(F)(F)F)c1` the value was -51.8% (active); for `CN1C(=O)N(C)C2Nn3c(s/c(=C\c4ccccn4)c3=O)=NC21` (stereo unspecified), 104% (inactive).

The values are drawn from PubChem BioAssay (NCI).
